Among all 69,000 compounds or so, about 1,000 (1.4%) showed an effect of 50% or more. Shown is part of a subset that was picked to be rich in strong results.
Test system: Leishmania donovani
Test: Leishmania intramacrophage assay
Type: functional, organism-based
Set-up: scale not given: in the data most compounds retested in dose-response had high values

Row | Compound | Percent Effect (30.3 µM, […]) | Percent Effect (30 µM, 30.03 µM)
1 | CN(C)CCn1ccnc1C1CCCN(c2ncc(Cl)cc2F)C1 (stereo not given) | 16% | –
2 | CC(C)C(C(N)=O)c1cccc(Cl)c1 (stereo not given) | 23.22% | –
3 | Cc1noc(C)c1C(=O)N(C)C(C)c1cccnc1 (stereo not given) | -5.434% | –
4 | CCOc1ccc(NC(=O)c2cnc(N3CCCC3)nc2C)cc1 | – | 16.9%
5 | CC(C)CNc1nc2c(cc1C(=O)NCC1CC1)CCNCC2 | 79% | –
6 | Cc1cccc(OCC2CCCN(C(=O)CN(C)C3CCNCC3)C2)c1 (stereo not given) | 48.81% | –
7 | NC(=O)CSCC(=O)NCC1CCCC1 | 12% | –
8 | CCC(CNC(=O)c1nc(=O)[nH][nH]1)Oc1cccc(C(F)(F)F)c1 (stereo not given) | 11.69% | –
9 | CCn1c(N)nc2cc(C(=O)NCCc3ccncc3)cnc21 | 62.87% | –
10 | Cc1cc(C)n(CC(C)Nc2ncnc3c2CCNC3)n1 (stereo not given) | -4.806% | –
11 | Nc1cc(N2CCCC(COc3ccc(F)cc3)C2)ncn1 (stereo not given) | 1.04% | –
12 | Cc1cnc(C)c(N2CCCC(CO)(Cc3cccc(Cl)c3)C2)n1 (stereo not given) | -33.57% | –
13 | Cc1ccc(O)c(CNC2CCc3nc(C(C)C)nn3C2)n1 (stereo not given) | – | 0.7212%
14 | CC(C)CN(Cc1ccsc1)C(=O)CCCn1cncn1 | 40.23% | –
15 | Cc1c(-c2c(-c3ccccc3)ncn2[C@@H](C(=O)O)[C@H](C)O)cnn1C | 50.58% | –
16 | Cc1cc(C(=O)NC2CC(=O)N(C(C)C)C2=O)c(C)n1C(C)C (stereo not given) | 19.34% | –
17 | COc1ccc(F)cc1-c1ccccc1CC1(C(=O)O)CCOCC1 | -18.67% | –
18 | Cn1cnc2c(-c3cccnc3)nc(C3CCN(S(C)(=O)=O)CC3)cc21 | 18.38% | –
19 | CN(CCC#N)C(=O)CN1CCCN(Cc2noc(C3CC3)n2)CC1 | 25.2% | –
20 | Cn1ccnc1CN1CCC(F)(F)C2(CCN(c3cnccn3)C2)C1.O=C(O)C(F)(F)F (stereo not given) | -10.04% | –
21 | CCOCCC(=O)NC(Cc1ccc(C)cc1)c1ccccn1 (stereo not given) | 16.59% | –
22 | O=C1CCN(C(=O)c2csc(-c3ccc(C(F)(F)F)cc3)n2)CCN1 | -4.65% | –
23 | CCc1nccn1-c1cccc(C2CCCN2)n1.Cl.Cl (stereo not given) | 6.16% | –
24 | N#Cc1cnc2cc(F)cc(F)c2c1NC1CCN(CC(N)=O)CC1 | 21.49% | –
25 | N#Cc1c(Cl)nsc1NCC1(c2ccccc2)CCC1 | 91.2% | –
26 | N#CC1(C(=O)N2CCOC(c3ccc(F)cc3)C2)CCCCC1 (stereo not given) | 33.91% | –
27 | CN(Cc1ccccn1)C(=O)[C@H]1CO[C@H]2CCN(CC3CC3)C[C@H]2C1.O=C(O)C(F)(F)F.O=C(O)C(F)(F)F | 67.47% | –
28 | O=C(CCS(=O)(=O)c1ccccc1)NC1CCOC2(CCOCC2)C1 (stereo not given) | -6.021% | –
29 | Cc1ccc(SCCCNC(=O)c2cn([C@H]3CC[C@@H](N)CC3)nn2)cc1 | 94.34% | –
30 | N[C@@H]1CCCN(C(=O)Cc2c[nH]c3ccccc23)[C@H]1c1ccccc1F | 38.86% | –
